High-throughput results from PubChem.
BH1578 lux ind: induces V. cholerae light production without autoinducers; V. cholerae BH1578 lux reporter, luminescence, 6 h; activation, % at 18.7 µM; 350,000 tested, 0.16% active; in the data active means activation mostly above about 9.7%, no sharp cut-off; inconclusive means no clear call, values can overlap the other calls; inactive means mostly below about 3.7%
BoNT-F LC inh: inhibitors of Botulinum neurotoxin F light chain protease; Multiplex microsphere protease cleavage assay, flow cytometry; 360,000 tested, 0.22% active; inhibition, % at 10 µM; in the data active means inhibition above about 35%, passing the limit was not always enough; inconclusive means no clear call, values can overlap the other calls
Autofluor counter: counter-screen for toxin protease inhibitors: compound fluorescence; fluorescence intensity (test concentration not listed); 360,000 tested, 3.1% active; compound autofluorescence counterscreen, microsphere flow cytometry; stronger effect = higher value; in the data active means fluorescence intensity above about 16000; inconclusive means no clear call, values can overlap the other calls
Anthrax LF prot: inhibitors of Bacillus anthracis lethal factor protease. P15917. multiplex microsphere protease cleavage assay, LF. inhibition, % at 10 µM. 360,000 tested, 0.12% active
Target sequence (P15917 whole entry, looked up): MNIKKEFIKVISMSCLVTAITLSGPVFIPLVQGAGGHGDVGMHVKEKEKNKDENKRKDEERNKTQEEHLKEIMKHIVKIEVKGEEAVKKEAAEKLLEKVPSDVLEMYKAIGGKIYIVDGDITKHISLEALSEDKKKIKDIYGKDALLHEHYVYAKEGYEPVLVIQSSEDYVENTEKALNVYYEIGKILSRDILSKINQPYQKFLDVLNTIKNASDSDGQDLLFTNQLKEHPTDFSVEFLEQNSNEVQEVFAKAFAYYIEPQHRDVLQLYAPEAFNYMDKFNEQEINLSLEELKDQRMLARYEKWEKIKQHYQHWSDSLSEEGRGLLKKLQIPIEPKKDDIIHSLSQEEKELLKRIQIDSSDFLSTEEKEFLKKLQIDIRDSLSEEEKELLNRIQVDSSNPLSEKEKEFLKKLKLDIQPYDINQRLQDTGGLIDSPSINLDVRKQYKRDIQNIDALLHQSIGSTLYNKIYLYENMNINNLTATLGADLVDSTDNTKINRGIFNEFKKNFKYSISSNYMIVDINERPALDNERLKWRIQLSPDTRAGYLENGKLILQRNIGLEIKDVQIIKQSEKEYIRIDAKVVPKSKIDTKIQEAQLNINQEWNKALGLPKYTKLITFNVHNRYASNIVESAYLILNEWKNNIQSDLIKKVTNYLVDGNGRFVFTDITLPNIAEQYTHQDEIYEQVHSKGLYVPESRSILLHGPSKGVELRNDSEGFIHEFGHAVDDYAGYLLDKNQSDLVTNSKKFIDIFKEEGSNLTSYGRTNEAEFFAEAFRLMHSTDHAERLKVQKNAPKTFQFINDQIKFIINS
BoNT A protease: blocks Botulinum neurotoxin A light chain protease; multiplex microsphere protease substrate cleavage, flow cytometry; 360,000 tested, 0.17% active; inhibition, % at 10 µM
A number is an active result. Hits are enriched below; roughly 3.5% of the tested compounds scored in any of these assays. Unless noted, no stated cut-off is given here; in the data, active means inhibition above about 30%; inconclusive means no clear call, values can overlap the other calls; inactive means below that.

`Cc1ccc(-c2nnc(SCC(=O)OC(C)C)n2N)cc1` gave BoNT-F LC inh inactive, Autofluor counter inactive, Anthrax LF prot inactive and BoNT A protease inactive.
Screening c1ccc(-c2nc(NC3CC3)nc(-n3ccnc3)n2)cc1 returned BH1578 lux ind inactive, BoNT-F LC inh inactive, Autofluor counter 21514, Anthrax LF prot inactive and BoNT A protease inactive.
CCN(CCCNC(=O)COc1cc(=O)n(CC)c2ccccc12)c1ccccc1 was read as BH1578 lux ind inactive, BoNT-F LC inh inactive, Autofluor counter 19587, Anthrax LF prot inactive and BoNT A protease inconclusive.
`O=C(CSc1nnc(C2CC2)n1Cc1ccccc1)N1CCNC1=O` gave BH1578 lux ind inactive, BoNT-F LC inh inactive, Autofluor counter inactive, Anthrax LF prot inactive and BoNT A protease inactive.
COc1ccc(CCNC(=O)C2CCN(C(=O)c3ccc(Br)cc3)CC2)cc1 was read as BH1578 lux ind inactive, BoNT-F LC inh inconclusive, Autofluor counter inactive, Anthrax LF prot inactive and BoNT A protease inactive.
Screening CCOc1ccc(S(=O)(=O)N(C)c2ccc(OCC(=O)Nc3nc(-c4cc(OC)ccc4OC)cs3)cc2)cc1 returned BH1578 lux ind inactive, BoNT-F LC inh inactive, Autofluor counter inactive, Anthrax LF prot inactive and BoNT A protease inactive.
Screening CCn1c(CC(=O)Nc2ccc(C)cc2)nnc1SCC(=O)NCCc1ccccc1 returned BH1578 lux ind inactive, BoNT-F LC inh inactive, Autofluor counter 24526, Anthrax LF prot inactive and BoNT A protease inactive.
For COc1ccc(NC(=O)CSc2nnc(-c3ccccn3)n2N)cc1 the results were BH1578 lux ind inactive, BoNT-F LC inh 35, Autofluor counter inactive, Anthrax LF prot inactive and BoNT A protease 34.
`Cc1cc(Br)ccc1NC(=O)CN(C)C(=O)CSCc1ccccc1` gave BH1578 lux ind inactive, BoNT-F LC inh inactive, Autofluor counter inconclusive, Anthrax LF prot inactive and BoNT A protease inactive.
`O=S(=O)(c1ccc(Cl)c(F)c1)N1CCC(c2nc(-c3ccncc3)no2)CC1` gave BH1578 lux ind inactive, BoNT-F LC inh inactive, Autofluor counter 21243, Anthrax LF prot inactive and BoNT A protease inactive.
For O=C(CSc1nnc(-c2ccncc2)n1C1CCCCC1)Nc1cccc(O)c1 the results were BH1578 lux ind inactive, BoNT-F LC inh inactive, Autofluor counter 16523, Anthrax LF prot inactive and BoNT A protease inactive.
CCn1c(NC(=O)c2cccs2)c(-c2cccs2)c(=O)c2ccccc21 was read as BH1578 lux ind inactive, BoNT-F LC inh inactive, Autofluor counter 20705, Anthrax LF prot inactive and BoNT A protease inconclusive.
Screening COc1ccc(-c2cc(C(=O)Nc3c(C)nn(Cc4ccccc4Cl)c3C)no2)cc1OC returned BH1578 lux ind inactive, BoNT-F LC inh inactive, Autofluor counter 22371, Anthrax LF prot inactive and BoNT A protease inconclusive.
`CC(C)OC(=O)CSc1nnc(Cc2ccccc2)n1C` gave BH1578 lux ind inactive, BoNT-F LC inh inactive, Autofluor counter 16479, Anthrax LF prot inactive and BoNT A protease inactive.
O=C1c2ccc([N+](=O)[O-])cc2C(=O)N1Cc1cccnc1 was read as BH1578 lux ind inactive, BoNT-F LC inh inactive, Autofluor counter inactive, Anthrax LF prot inactive and BoNT A protease inactive.
For FC(F)(F)c1cccc(CN2CCN(c3ncccn3)CC2)c1 the results were BH1578 lux ind inactive, BoNT-F LC inh inactive, Autofluor counter inactive, Anthrax LF prot inactive and BoNT A protease inactive.
Cc1ccc(NC(=O)CCC(=O)NNC(=O)c2ccccc2[N+](=O)[O-])c(C)c1 was read as BH1578 lux ind inactive, BoNT-F LC inh inactive, Autofluor counter inactive, Anthrax LF prot inactive and BoNT A protease inactive.
`Cc1cc(C)c(S(=O)(=O)N2CCOC2CNC(=O)C(=O)NCCN(C)C)c(C)c1` (stereo not drawn) gave BH1578 lux ind inactive, BoNT-F LC inh inactive, Autofluor counter inactive, Anthrax LF prot inactive and BoNT A protease inactive.
For NC(=O)CSc1nnc(-c2cc(-c3ccc(Cl)cc3)nc3ccccc23)o1 the results were BH1578 lux ind inactive, BoNT-F LC inh inactive, Autofluor counter inactive, Anthrax LF prot inactive and BoNT A protease inactive.
Screening O=C(NC1CCCCC1)N(CCN1CCOCC1)Cc1cc2cc3c(cc2[nH]c1=O)OCCO3 returned BH1578 lux ind inactive, BoNT-F LC inh inactive, Autofluor counter 19967, Anthrax LF prot inactive and BoNT A protease inactive.
CCCSc1nc2c(c(=O)[nH]c(=O)n2C)n1Cc1ccc(C)cc1 was read as BH1578 lux ind inactive, BoNT-F LC inh inactive, Autofluor counter 21791, Anthrax LF prot inactive and BoNT A protease inactive.
Cc1ccc(-c2nc(NCc3ccco3)c3ccccc3n2)cc1 was read as BH1578 lux ind inactive, BoNT-F LC inh inactive, Autofluor counter inactive, Anthrax LF prot inactive and BoNT A protease inactive.
Screening CCOc1ccc2nc(NC(=O)Nc3ccccc3)sc2c1 returned BH1578 lux ind inactive, BoNT-F LC inh inactive, Autofluor counter inactive, Anthrax LF prot inactive and BoNT A protease inactive.
